# Inconclusive results are not listed. Entries that show only a call come without a potency. Unmarked numbers belong to inactive results. The source made the active and inactive calls. Calls follow the shape of the full dose curve.
# Assay: qHTS assay to identify small molecule agonists of H2AX - cell viability counter screen (AID 1224847); also: top concentration of the series differs between compounds; nearly all actives have a fitted effect of over 30% in size
# Conditions: CHO-K1 viability, CellTiter-Glo luminescence, 3 h; series mostly up to 154 µM
# Excerpt: National Center for Advancing Translational Sciences [NCATS]
# NIH Chemical Genomics Center [NCGC]
# U.S. Environmental Protection Agency [EPA]
# National Institutes of Environmental Health Sciences [NIEHS]
# National Toxicology Program [NTP]
# U.S. Food and Drug Administration [FDA]
# HTRF phospho-H2AX (Ser139) assay (Cisbio Bioassays, US) enables the quantitative detection of the histone variant H2AX when phosphorylated on serine 139. When double-stranded DNA breaks, either by ionizing radiation or endogenous physiological processes, H2AX becomes phosphorylated at Ser139. This phospho-Ser139 serves as a sensitive biomarker for the detection of such breaks, localizing the site of DNA repair. So, HTRF phospho-H2AX Ser139 is a pertinent assay to study genome stability, the cell cycle, DNA repair, and it serves as a biomarker for cancer, and to understand aging. Wild type CHO-K1 cells were used to identify the inducers of Phospho-H2AX Ser 139 from the Tox21 compound collections. Also cytotoxicity of the Tox21 10K compound library against the CHO-K1 cell line was tested by measuring the cell viability using CellTiter-Glo assay (Promega, Madison, WI).
# Tox21 Assay Protocol Summary:
# The CHO-K1 cells suspended in culture medium containing 10% FBS were dispensed at 1000 cells/ 3 ul/well in 1536-well white wall/solid bottom plates (Greiner Bio-One North America, NC) using a Multidrop Combi (Thermo Fisher Scientific Inc., Waltham, MA). After the assay plates were incubated at 37C overnight, 23 nl of compounds at 15 concentrations (from 5-48 columns) or positive control (from 1 to 4 columns) were transferred to the assay plates using a Pintool station (Wako, San Diego, CA) into each well resulting in a final DMSO concentration of 0.76%. After 3hr incubation at 37C, 3 uL/well CellTiter-Glo luminescent cell viability reagent (Promega Corporation, Madison, WI) was added using a Flying Reagent Dispenser (FRD) (Aurora Discovery, CA). After incubation at room temperature for 30 min, the luminescence intensity was read using a ViewLux plate reader (PerkinElmer, Waltham, MA).
Compound,Potency,"activity change, negative = cytotoxicity"
C[C@]12C=CC(=O)C=C1CC[C@@H]1[C@@H]2CC[C@@]2(C)[C@H]1CC[C@]2(C)O,inactive,–
CCOC(=O)COc1ccc(Cl)cc1Cl,inactive,–
Cn1c(CCCC(=O)O)nc2cc(N(CCCl)CCCl)ccc21,inactive,–
CCN1CCCC1CNC(=O)C(O)(c1ccccc1)c1ccccc1 (stereo not given),inactive,–
CNC(=O)NC(O)C(Cl)(Cl)Cl (stereo not given),inactive,–
Oc1ccc(Cc2ccc(O)cc2)cc1,inactive,–
Cn1c(N)nc2c3cccnc3ccc21,inactive,–
O=C(NC(=O)c1c(F)cccc1F)Nc1cc(Cl)c(F)c(Cl)c1F,inactive,–
CCCCCCCC(=O)Cl,inactive,–
Oc1ccc2c3c1O[C@H]1[C@@H](O)C=C[C@H]4[C@@H](C2)NCC[C@@]341,inactive,–
O=C1CC(=O)NC(=O)N1,inactive,–
N[C@@H]1C[C@H]1c1ccccc1,inactive,–
O=C(NC(O)C(Cl)(Cl)Cl)NC(O)C(Cl)(Cl)Cl (stereo not given),inactive,–
ClCCCCCCCl,inactive,–
CC1NCCOC1c1ccccc1 (stereo not given),inactive,–
CCC(C)(C#N)N=NC(C)(C#N)CC (stereo not given),inactive,–
CCN[C@@H](C)Cc1ccccc1,inactive,–
CCNP(=S)(OC)O/C(C)=C/C(=O)OC(C)C (stereo not given),inactive,–
CC(C)(N)Cc1ccccc1Cl,inactive,–
CCCOC(=O)Cc1ccc(OCC(=O)N(CC)CC)c(OC)c1,inactive,–

Compound,Potency,"activity change, negative = cytotoxicity"
O=C(O)C(F)(F)C(F)(F)C(F)(F)C(F)(F)C(F)(F)C(F)(F)F,inactive,–
N=C(N)[Se],inactive,–
CCOP(=S)(OCC)SCCl,inactive,–
CON(C)C(=O)Nc1ccc(Br)cc1,inactive,–
CCCCOC(C)=O,inactive,–
CCCC(C)(COC(N)=O)COC(N)=O,inactive,–
CC(C)(C)C(=O)Cl,inactive,–
CC(C)(O)C(Cl)(Cl)Cl,inactive,–
COc1ccccc1OC,inactive,–
Brc1c(Br)c(Br)c(Br)c(Br)c1Br,–,-1.61% [at 14 µM]
O=C(Cl)C(Cl)Cl,inactive,–
CCN[C@@H](C)Cc1cccc(C(F)(F)F)c1,inactive,–
CN(C)CCc1c[nH]c2cccc(OP(=O)(O)O)c12,inactive,–
C/C(=N\NC(=O)Nc1cc(F)cc(F)c1)c1ncccc1C(=O)O,inactive,–
C=CCN1CC[C@]23CCCC[C@H]2[C@H]1Cc1ccc(O)cc13,inactive,–
CC(C)c1ccc(O)cc1,inactive,–
CC[C@H](N)c1ccccc1,inactive,–
Cl/C=C/CCl,inactive,–
CCC(=O)c1ccc(Cl)cc1,inactive,–
CCOP(=O)(CN(CCO)CCO)OCC,inactive,–

# Reference: PubChem BioAssay (Tox21)
